Structures are written as SMILES. ± gives the uncertainty stated by the source.
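Also: viable cell number estimated from Alamar Blue fluorescence read at 560/90, part of a single-dose primary screen of an FDA-approved drug library.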

In this assay the test system is U87. In words: cell viability relative to vehicle control; higher = less growth inhibition (less active). Particulars: 10 µM; 72 h.
On to `C#C[C@]1(O)CC[C@H]2[C@@H]3CCC4=CC(=O)CC[C@@H]4[C@H]3CC[C@@]21CC`, for which the cell viability is 105.5 ± 0.58%.

Consider `COc1ccnc(C[S+]([O-])c2nc3cc(OC(F)F)ccc3[nH]2)c1OC` (centres undefined), for which the cell viability amounted to 125.2 ± 1.1%.

`CN(C)CCOC(C)(c1ccccc1)c1ccccn1` (centres undefined) [doxylamine succinate]: the cell viability was 96.6 ± 1.2%.

In the case of `c1cnc(N2CCN(Cc3ccc4c(c3)OCO4)CC2)nc1` [Piribedil], the cell viability amounted to 108.4 ± 0.77%.

Regarding `Cc1nc2n(c(=O)c1CCN1CCC(c3noc4cc(F)ccc34)CC1)CCCC2`, the cell viability is 108 ± 1.7%.

Consider `Cn1c(NCCN(CCO)CCCc2ccc([N+](=O)[O-])cc2)cc(=O)n(C)c1=O`, for which the cell viability amounted to 102 ± 3.1%.

On to `CCN(CC)CC1CCCCN1CC(=O)N1c2ccccc2C(=O)Nc2cccnc21` (centres undefined), for which the cell viability amounted to 110 ± 1.9%.

As to `CCCN[C@H]1CCc2nc(N)sc2C1` [Pramipexole], the cell viability was 92.5 ± 8.8%.

Turning to `O=C(CCCN1CC=C(n2c(=O)[nH]c3ccccc32)CC1)c1ccc(F)cc1`, the cell viability stood at 106 ± 1.7%.

`CN=C(N)NCCC[C@H](N)C(=O)O` [L-Ornithine, N5-[imino(methylamino)methyl]-[CAS]]: the cell viability was determined as 104.9 ± 0.88%.

Regarding `CC(C(=O)O)c1ccc(-c2ccccc2)c(F)c1` (centres undefined) [Flurbiprofen], the cell viability turned out to be 105 ± 12%.

In the case of `Nc1[nH]c(=O)ncc1F`, the cell viability turned out to be 102 ± 1.7%.

With `Nc1nc(N)nc(-c2cc(Cl)ccc2Cl)n1`, the cell viability turned out to be 95.63 ± 0.69%.

With `Cc1ncc([N+](=O)[O-])n1CC(C)O` (centres undefined) [1-(2-Methyl-5-nitro-imidazol-1-yl)-propan-2-ol], the cell viability amounted to 102.9 ± 0.98%.

With `Nc1nc(O)c2ncn(CCC(CO)CO)c2n1`, the cell viability was determined as 103 ± 2.2%.

On to `CCOC(=O)[C@H](CCc1ccccc1)N[C@H]1CCc2ccccc2N(CC(=O)O)C1=O`, for which the cell viability worked out at 107 ± 1.2%.

As to `CC(=O)OCC(=O)NCCCOc1cccc(CN2CCCCC2)c1`, the cell viability was determined as 102 ± 1.4%.

As to `OCc1cccnc1`, the cell viability stood at 108 ± 1.5%.

With `CCOC(=O)[C@H](CCc1ccccc1)N[C@@H](C)C(=O)N1[C@H](C(=O)O)C[C@@H]2CCC[C@@H]21`, the cell viability is 101 ± 1.5%.

As for `Nc1ccc2cn[nH]c2c1`, the cell viability was 108 ± 2.4%.

For `CCCc1nc(C)c2c(=O)nc(-c3cc(S(=O)(=O)N4CCN(CC)CC4)ccc3OCC)[nH]n12`, the cell viability worked out at 107.7 ± 0.41%.

On to `O=C1CCc2ccc(OCCCCN3CCN(c4cccc(Cl)c4Cl)CC3)cc2N1`, for which the cell viability is 102 ± 1.1%.

In the case of `CN1CCCCC1CCN1c2ccccc2Sc2ccc([S+](C)[O-])cc21` (centres undefined) [Mesoridazine], the cell viability stood at 105 ± 2.8%.

For the molecule `COc1ccc2cc([C@H](C)C(=O)O)ccc2c1`, the cell viability was found to be 106 ± 1.4%.

As to `CC(C)(C)C(O)/C=C/c1ccc2c(c1)OCO2` (centres undefined) [Stiripentol], the cell viability stood at 105.6 ± 0.6%.

With `CC(=O)Nc1ccc(CC(=O)O)cc1`, the cell viability amounted to 100 ± 1.1%.

For `CC(C)(C#N)c1cc(Cn2cncn2)cc(C(C)(C)C#N)c1`, the cell viability amounted to 109 ± 1.3%.

On to `CC(=O)OCC(CCn1cnc2cnc(N)nc21)COC(C)=O`, for which the cell viability came to 104.2 ± 0.4%.

For the molecule `CNNCc1ccc(C(=O)NC(C)C)cc1` [Procarbazine], the cell viability was found to be 104.4 ± 0.86%.

`C=CC[C@@H]1/C=C(\C)C[C@H](C)C[C@H](OC)[C@H]2O[C@@](O)(C(=O)C(=O)N3CCCC[C@H]3C(=O)O[C@H](/C(C)=C/[C@@H]3CC[C@@H](O)[C@H](OC)C3)[C@H](C)[C@@H](O)CC1=O)[C@H](C)C[C@@H]2OC`: the cell viability amounted to 101.8 ± 0.73%.

As for `CN1C(C(=O)Nc2ccccn2)=C(O)c2ccccc2S1(=O)=O` [Piroxicam], the cell viability was determined as 103 ± 3.7%.

With `CC(C)c1nc(CN(C)C(=O)N[C@H](C(=O)N[C@@H](Cc2ccccc2)C[C@H](O)[C@H](Cc2ccccc2)NC(=O)OCc2cncs2)C(C)C)cs1`, the cell viability worked out at 102 ± 3%.

Consider `C[C@@H]1C[C@H]2[C@@H]3CCC4=CC(=O)C=C[C@]4(C)[C@@]3(F)[C@@H](O)C[C@]2(C)[C@H]1C(=O)CO`, for which the cell viability amounted to 106 ± 0.2%.

`CN1CCN(C2=Nc3ccccc3Oc3ccc(Cl)cc32)CC1` [Loxapine]: the cell viability came out at 102 ± 1.6%.

`C[C@H](CCC(=O)O)[C@H]1CC[C@H]2[C@@H]3C(=O)C[C@@H]4CC(=O)CC[C@]4(C)[C@H]3CC(=O)[C@]12C`: the cell viability was 103.4 ± 0.82%.

In the case of `CCN(CC)CC(=O)Nc1c(C)cccc1C`, the cell viability is 94.8 ± 2.8%.

As to `C=CC1=C(C(=O)O)N2C(=O)[C@@H](NC(=O)/C(=N\O)c3csc(N)n3)[C@H]2SC1`, the cell viability is 107 ± 1.5%.

As to `C[C@]12CC[C@@H]3c4ccc(O)cc4CC[C@H]3[C@@H]1CC[C@@H]2O`, the cell viability came to 97.2 ± 2.4%.

As for `CC(=O)Oc1ccccc1C(=O)Nc1ncc([N+](=O)[O-])s1`, the cell viability came out at 103 ± 2.3%.

A word on the cell viability: it is a read-out of living cells in per cent, often relative to untreated cells.

(Values after the supplement of paper PMC3898565.)
